Source: PubChem BioAssay AID687001 (Broad Institute, 2013)
Results with a measured potency or affinity are listed apart.

These compounds were tested against Protein S100-A4 (Homo sapiens) (UniProt P26447) (assay: human S100A4 peptide interaction inhibition curves – biochemical, fluorescence polarization, cherry-picked hits, dose response (AID 687001;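 also: 0% = DMSO neutral control wells and -100% = TFP positive control wells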)). Details: FP, S100A4/TAMRA-myosin IIA peptide binding; series mostly up to 11 µM; activity change, negative = inhibition: at the top concentration;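 active = signal-lowering compounds whose fitted half-maximal concentration is at or below twice the top tested dose in every run; inconclusive = runs disagree, flat 30 to 70% inhibition, or poor curve fit; inactive = the rest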.
Sequence of Protein S100-A4 (Homo sapiens) (P26447 whole entry, looked up): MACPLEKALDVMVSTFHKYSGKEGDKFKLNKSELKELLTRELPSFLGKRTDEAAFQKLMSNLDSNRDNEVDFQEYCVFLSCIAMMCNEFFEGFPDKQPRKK

Activity change, negative = inhibition, inactive:
Cc1nc(Nc2cccc(O)c2)c2oc3ccccc3c2n1 -7.88%
O=C1SCCC1NC(=O)C(c1ccccc1)c1ccccc1 (centres undefined) 2.61%
COc1cccc(-c2ccc([C@H]3[C@H](CO)N4CCCCN(CC5CC5)C[C@@H]34)cc2)c1 7.26%
CN(C)S(=O)(=O)c1ccc(Cl)c(C(=O)NNC(=O)Cn2ccc(C(F)(F)F)n2)c1 -0.517%
Cc1ccc(C)c(N2CCN(S(=O)(=O)c3c(C)[nH]c(C)c3C(=O)N3CCCCC3)CC2)c1 -3.83%
COC(=O)[C@]12CCCCC=C1N(Cc1ccc(Cl)cc1Cl)C(=O)[C@H](CC(=O)N1CCCC1)C2 -3.46%
N#C[C@@H]1[C@H](c2ccccc2-c2cccc(F)c2)[C@@H](CO)N1C(=O)C1CC1 -2.63%
COc1cc2cnc(-c3ccccc3F)cc2cc1OC -1.06%
Cn1c(=O)oc2cc(S(=O)(=O)NCc3ccc(Cl)cc3)ccc21 -0.477%
Cc1cc2ccccc2n1CCNC(=O)Cc1cccc2ccccc12 -5.56%
O=C(C[C@H]1CC[C@@H]2[C@H](COC[C@H](O)CN2C(=O)Nc2ccc3c(c2)OCO3)O1)N1CCN(c2ccccc2)CC1 5.56%
Cn1c(CC(=O)NNC(=O)c2ccc(F)cc2F)nc2ccccc21 -2.58%
O=C(NCc1cc([N+](=O)[O-])ccc1O)c1cccnc1Sc1ccccc1 0.274%
CCc1ccc(C(=O)COC(=O)c2ccco2)cc1 -1.4%
C=C1CCN([C@@H](Cc2ccccc2)C(=O)NC2CCN(Cc3ccccc3)CC2)S(=O)(=O)c2ccccc21 -0.361%
CC(=O)c1c(C)[nH]c(C(=O)OCc2csc(CC(=O)Nc3ccccc3C)n2)c1C 8.31%
COc1ccc(NC(=O)N(C)C[C@@H]2Oc3ncc(C#CC(C)(C)O)cc3C(=O)N([C@H](C)CO)C[C@@H]2C)cc1 -0.198%
CN1C(=O)c2cc(NC(=O)C3CCC3)ccc2OC[C@@H]2O[C@@H](CC(=O)NCc3ccccc3F)CC[C@@H]21 2.16%
COc1ccccc1Nc1cc(C)nc(Nc2ccccc2OC)n1 -4.06%
CC(C)NC(=O)N1[C@@H](CO)[C@@H](c2ccccc2)C12CN(C(=O)Cc1cccnc1)C2 3.57%
CC1CCCCC1NC(=O)CSc1nnc(-c2ccco2)n1N (centres undefined) -4.3%
COc1ccc(C2/C=C\CN(S(=O)(=O)c3cccc4cccnc34)CC(=O)N2Cc2ccc(F)cc2)cc1 (centres undefined) -1.77%
COC(=O)[C@@H]1[C@@H](CO)[C@@H]2Cn3c(ccc(-c4ccccc4)c3=O)[C@@H]2N1C(=O)CC1CC1 7.03%
O=C1CNC[C@H]2[C@@H](c3ccc(C#CC4CCCC4)cc3)[C@@H](CO)N12 23.8%
C[C@@H]1CN([C@@H](C)CO)S(=O)(=O)c2ccc(-c3cccc(C#N)c3)cc2O[C@@H]1CN(C)C(=O)c1ccc(F)cc1 -0.639%
Cc1ccc([N+](=O)[O-])cc1N=Nc1c(C)[nH]n(C(N)=S)c1=O -7.89%
CC1CCCCC12NC(=O)N(CC(=O)OCC(=O)Nc1ccc(F)cc1[N+](=O)[O-])C2=O (centres undefined) -0.728%
COc1ccc(-c2coc(CCC(=O)N3CCN(c4cc(C)ccc4C)CC3)n2)cc1 10.4%
C[C@H](CO)N1C[C@H](C)[C@H](CN(C)CC2CC2)OCc2ccccc2-c2c(n(C)c3ccccc23)C1=O 0.788%
Cc1nonc1NC(=O)CSc1nnc(N)s1 -1.66%
CCC(=O)N1[C@@H]2c3ccc(-c4ccncc4)c(=O)n3C[C@H]1[C@H](CO)[C@H]2C(=O)NC1Cc2ccccc2C1 0.367%
Cc1ccccc1NC(=O)C1CCN(S(=O)(=O)c2ccc3c(c2)NC(=O)C(C)S3)CC1 (centres undefined) 47.4%
O=C(Nc1ccccc1F)N[C@@H]1CC[C@H](CCNC(=O)C2CCCCC2)O[C@H]1CO 9.26%
CC(OC(=O)C1=COCCO1)C(=O)Nc1ncc(Cl)cc1Cl (centres undefined) 0.629%
CC(=O)Cc1cc2cc([N+](=O)[O-])ccc2oc1=O -1.55%
Cc1ccc(S(=O)(=O)N(C)C[C@@H]2Oc3c(NC(=O)C4CCCCC4)cccc3C(=O)N([C@H](C)CO)C[C@@H]2C)cc1 7.16%
COc1ccccc1NC(=O)N[C@H]1CC[C@H](CCNS(=O)(=O)c2ccc(Cl)cc2)O[C@H]1CO 4.41%
O=C(NC1CCCCC1)[C@H]1[C@H](CO)[C@H]2Cn3c(cccc3=O)[C@H]2N1C(=O)CC1CC1 7.77%
CNS(=O)(=O)c1ccc2c(c1)[nH]c(=S)n2C -20.7%
